Assay outcomes as filed in PubChem.
Most compounds without a hit are left out; they make up all but 4.5% or so of the library.
ZTA counter – counter-screen for EBNA-1 inhibitors: inhibitors of Epstein-Barr virus ZTA; P03206; ZTA-DNA binding, fluorescence polarization; inhibition, % at 11 µM; 320,000 tested, 0.15% active; in the data active = inhibition above about 33%
Target sequence (P03206 whole entry, looked up): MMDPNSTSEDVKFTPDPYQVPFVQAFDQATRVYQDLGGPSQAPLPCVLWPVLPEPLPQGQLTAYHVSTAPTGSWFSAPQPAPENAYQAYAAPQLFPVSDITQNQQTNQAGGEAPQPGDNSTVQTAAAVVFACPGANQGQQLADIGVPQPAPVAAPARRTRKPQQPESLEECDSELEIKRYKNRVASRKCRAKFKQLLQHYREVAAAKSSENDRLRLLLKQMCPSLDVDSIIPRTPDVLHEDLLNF
Rpn11 inh – blocks the human proteasome subunit Rpn11; O00487; human 26S proteasome, Ub4-pepOG fluorescence polarization; 20S core pre-blocked with epoxomicin; inhibition, % at 20 µM; 360,000 tested, 0.59% active; AID 588493;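 active = inhibition at 20 µM, scaled to each plate's controls, above about 33%, limit read from the data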
Target sequence (O00487 whole entry, looked up): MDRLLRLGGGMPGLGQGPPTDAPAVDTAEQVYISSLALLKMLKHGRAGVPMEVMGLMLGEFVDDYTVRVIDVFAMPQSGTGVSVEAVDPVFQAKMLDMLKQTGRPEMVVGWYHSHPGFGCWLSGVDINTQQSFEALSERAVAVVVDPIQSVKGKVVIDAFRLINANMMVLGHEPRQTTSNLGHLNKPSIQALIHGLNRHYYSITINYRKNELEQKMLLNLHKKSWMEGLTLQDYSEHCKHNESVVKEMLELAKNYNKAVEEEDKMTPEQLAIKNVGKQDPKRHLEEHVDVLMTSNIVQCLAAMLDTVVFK
TPT1 inh – inhibitors of Candida albicans tRNA 2'-phosphotransferase TPT1 | recombinant caTPT1, FP RNA substrate dephosphorylation | inhibition, % at 5 µM | 300,000 tested, 0.81% active | AID 1962;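 active = inhibition above the mean of all tested compounds plus 3 SD, set per screening campaign, cut at about 24% in these data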;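 also: plate controls were DMSO alone for no effect and ferristatin control at 100 nM for full effect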
NR3A LBD binder – NR3A (human) ligand-binding domain modulation | NR3A LBD differential scanning fluorimetry, Tm shift; 0% = protein alone, 100% = glycine-bound protein | Tm shift relative to glycine control, % at 25 µM | 340,000 tested, 2.5% active | AID 1259313;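 active = melting temperature shift of at least 10% of the positive control shift, at one fixed dose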
EBNA-1 inh – blocks EBNA-1 binding to DNA | EBNA-1 DNA binding, fluorescence polarization | inhibition, % at 14.8 µM | 300,000 tested, 0.34% active | AID 1950; in the data active = inhibition above about 28%
dFosB act – enhances mouse delta FosB homodimer DNA binding; P13346; purified delta FosB, TAMRA-CDK5 oligo fluorescence polarization; percent of positive-control signal above neutral wells; activation, % at 25 µM; 340,000 tested, 0.99% active;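 active = mean activation above about 17%, with every replicate also reaching it, limit read from the data, passing the limit was not always enough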
* hit, by the source's call; ? = inconclusive; · = no result shown; + = active, no number.

SMILES	ZTA counter	Rpn11 inh	TPT1 inh	NR3A LBD binder	EBNA-1 inh	dFosB act
O=C(CCc1ccccn1)N1CCCC(N2CCN(c3cccc(C(F)(F)F)c3)CC2)C1 (stereo unspecified)	-4	3	0	-1	-6	-4
COc1ccc(N2CCN(C(=O)c3ccccc3NC(=O)c3ccccc3)CC2)cc1	-17	-4	-3	-1	-2	4
CCN(CC)c1ccc(N=C2C(=O)Nc3ccccc32)cc1	+	8	4	·	+	-4
COc1ccc(-c2nc3ccc([N+](=O)[O-])cc3[nH]2)cc1	4	2	4	29*	2	-4
COc1ccccc1NS(=O)(=O)c1cccc(C(=O)N/N=C/c2ccc3c(c2)OCCO3)c1	-7	4	2	-6	-5	-9
O=C(O)Cc1c(C(=O)O)[nH]c2ccc(C(=O)O)cc12	-13	-1	-4	0	-3	2
Cc1ccc(C(=O)NCCSc2ccc(Cl)cc2)cc1S(=O)(=O)Nc1ccccc1	-17	0	-2	22*	1	0
COc1ccc(C(C)(O)c2nc(-c3ccc4c(c3)OCO4)cs2)cc1 (stereo unspecified)	·	11	·	·	·	·
CCC(Oc1ccccc1)C(=O)Nc1ccccc1C(=O)N1CCN(C)CC1 (stereo unspecified)	11	-2	2	11*	9	-6
NS(=O)(=O)c1cccc(NC(=O)COC(=O)c2cc(-c3ccc(Cl)cc3)nc3ccccc23)c1	16	6	1	34*	12	-16
CCOc1ccc(NC(=O)Nc2nc(SCC)ns2)cc1	-7	-2	-1	37*	1	-7
Cn1nc(C(=O)N2CCN(S(=O)(=O)c3ccccc3)CC2)c2ccccc2c1=O	-9	-9	-2	12*	-8	-1
Cc1cc(/C=C\c2ccc3cc(N(C)C)ccc3[n+]2C)c(C)n1-c1ccccc1	20	82*	-18	-2	6	7
O=C(N/N=C/c1cccs1)c1cccc(NC(=O)c2ccc(Cl)cc2)c1	6	·	0	·	59*	·
Cc1ccc(S(=O)(=O)N(CCC(=O)O)c2ccccc2)cc1	0	0	-2	15*	12	-6
O=C(OCN1C(=O)c2ccccc2C1=O)c1ccccc1	6	5	0	2	-3	-10
CN(C)S(=O)(=O)c1ccc(Cl)c(NC(=O)CN2C(=O)NC3(CCc4ccccc43)C2=O)c1 (stereo unspecified)	5	-14	·	1	·	-4
Cc1nnc2ccc(-c3cccc(NC(=O)c4ccco4)c3)nn12	-3	-3	1	-3	6	-5
C=CCn1c(=S)[nH]c2cc(C(=O)NCCc3ccc(S(N)(=O)=O)cc3)ccc2c1=O	6	6	·	-2	·	5
O=C(CCCc1ccccc1)NCCS(=O)(=O)N1CCN(c2ccccc2F)CC1	-3	-2	-2	0	5	-5
COc1ccccc1/C=C\C(=O)NCC(=O)N/N=C/c1cccc(OC)c1O	3	-6	-3	1	5	30*
CC1CCCC(NC(=O)COC(=O)CCC(=O)c2ccc(F)cc2)C1C (stereo unspecified)	·	5	·	-1	·	2
CCOc1ccccc1N(CC(=O)N1CCCC1)S(C)(=O)=O	6	-2	-4	-1	12	3
Nc1nc(-c2ccc3c(c2)CCCC3)c(CC(=O)O)s1	·	26	·	35*	·	-14
O=C(COc1ccc2ccccc2c1)N/N=C/C1CC=CCC1 (stereo unspecified)	-5	-6	1	0	-8	-2
SMILES	ZTA counter	Rpn11 inh	TPT1 inh	NR3A LBD binder	EBNA-1 inh	dFosB act
CCC(Oc1ccccc1)C(=O)Nc1ccccc1C(=O)N1CCOCC1 (stereo unspecified)	-6	0	-3	13*	15	-10
COc1cc2cc(C(=O)N/N=C/c3ccc(F)cc3)[nH]c2cc1OC	-8	4	4	13*	7	-3
Cc1onc(-c2c(F)cccc2Cl)c1C(=O)NCCc1ccncc1	-8	0	3	7	-1	8
CCn1c(C)nc2cc(C(=O)N/N=C/c3cccc(OC)c3O)ccc21	9	9	-3	-2	-4	22*
O=C(N/N=C/c1ccc(OC(=O)c2ccco2)cc1)c1ccccn1	-15	0	-8	14*	-2	-1
Cc1ccc(-c2[nH]nc3c2C(c2ccsc2)C(C#N)=C(N)O3)cc1 (stereo unspecified)	-22	-2	-2	12*	0	-3
COc1ccc(NC(=O)c2cc3ccccc3o2)cc1OC	6	-9	-2	26*	3	-5
CCc1ccccc1N(C(=O)c1snc(C(N)=O)c1N)C(C(=O)NCC1CCCO1)c1ccc(N(C)C)cc1 (stereo unspecified)	·	8	·	-4	·	1
Cn1c(COc2ccccc2)nnc1SCC(=O)NC1CCCC1	1	0	-2	1	5	-6
O=C1CC(SC(=Nc2ccccc2)Nc2ccccc2)C(=O)N1c1ccc(Cl)cc1 (stereo unspecified)	-5	0	-4	9	-1	3
O=C(NC(NC(=S)Nc1cc(Cl)ccc1Cl)C(Cl)(Cl)Cl)c1ccco1 (stereo unspecified)	11	1	-1	14*	3	0
Cc1cccc(C(=O)Nc2ccc(C(=O)Nc3ccc(O)cc3)cc2)c1	-2	-6	-1	38*	2	?
CCOc1ccc(NC(=O)C(C)Oc2ccccc2C(=O)Nc2ccc(C)c(Cl)c2)cc1 (stereo unspecified)	9	7	1	26*	-2	-1
Cc1ccc(C)c(NC(=S)N=Nc2c(O)n(C)c3ccc(S(=O)(=O)N4CCOCC4)cc23)c1	-3	13	-1	-7	-3	-4
O=S(=O)(Nc1cccc(-c2ccc3nncn3n2)c1)c1ccccc1F	-1	-7	2	13*	1	-3
Cc1cccc(N=Nc2c(N)n[nH]c2-c2ccc(Cl)cc2)c1	18	3	3	34*	9	-6
CN1C(N)=NC(=O)/C1=C\c1ccc(Br)cc1	-11	17	-3	-2	-1	5
CC(C)c1ccc(Nc2nnc(SCC(=O)Nc3ncc(S(=O)(=O)c4ccc([N+](=O)[O-])cc4)s3)s2)cc1	-7	1	-3	13*	7	0
Cc1cccc(C(=O)Nc2ccc(C(=O)/C=C/c3ccncc3)cc2)c1	0	-6	-3	16*	-1	-4
